A selection: hits, their analogues and other compounds. The true share with any hit is near 4.4%.
TIM10 inh – inhibits growth of TIM10 yeast strain. S. cerevisiae TIM10 strain growth, BacTiter-Glo luminescence, 24 h. inhibition, % at 10 µM. actives 1.4% (n = 330,000);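 active = inhibition of 40% or more at the single tested concentration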;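 also: wild-type TIM10 isogenic control strain grown at permissive 25 °C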
SKKanGAS inh – SKKanGAS growth inhibition | actives 1.3% (n = 300,000) | AID 1662 | S. pyogenes SKKanGAS, kanamycin growth, BacTiter-Glo, 6 h | inhibition, % at 7.5 µM;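 active = mean replicate score, as percent of positive control median, at least 50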;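 also: strain carries kanamycin resistance gene driven by streptokinase promoter and grows in 40 µg/ml kanamycin; loss of luminescence reflects streptokinase promoter inhibition or plain growth inhibition; 0% = median of DMSO wells and 100% = positive control at its reference dose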
tim10-1 inh – growth inhibitors of tim10-1 mutant yeast | S. cerevisiae tim10-1 ts strain growth, BacTiter-Glo, 24 h | inhibition, % at 20 µM | actives 2.2% (n = 330,000);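 active = inhibition of at least 40%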;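 also: mutant grown at 25 °C; 0% = DMSO wells with yeast and 100% = wells holding no yeast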
tim23-1 inh – growth inhibitors of tim23-1 mutant yeast; S. cerevisiae tim23-1 growth, BacTiter-Glo luminescence, 24 h; inhibition, % at 20 µM; actives 1.3% (n = 330,000); AID 463212;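 active = growth inhibition of the mutant yeast at or above 50%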;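 also: temperature-sensitive mutant grown at 25 °C; plate controls were DMSO-treated mutant yeast for no effect and medium wells lacking yeast for full effect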
PfHsp90 set2 – growth inhibition of yeast expressing Plasmodium Hsp90; actives 0.32% (n = 310,000); S. cerevisiae expressing PfHsp90, BacTiter-Glo ATP, 48 h; yeast lacking PDR1 and PDR3 efflux regulators; inhibition, % at 9.4 µM;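 active = every replicate shows inhibition above about 80%, whatever the replicate mean, limit read from the data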;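 also: 0% = DMSO neutral controls and 100% = 20 µM radicicol positive controls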
tim10-1 confirm – tim10-1 yeast growth inhibition, confirmed. AID 463213. inhibition, % at 20 µM. shares compounds with tim10-1 inh. S. cerevisiae tim10-1 ts strain growth, BacTiter-Glo, 24 h. actives 56% (n = 7,400);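 active = inhibition of yeast growth at or above a set limit in either of two repeat tests at 20 µM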;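 also: tim10-1 mutant grown at permissive 25 °C to find synthetic lethal compounds; 0% = DMSO yeast wells and 100% = medium wells without yeast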
* marks the source's active call; other numbers are inactive results; nt = not tested or not shown.

SMILES | TIM10 inh | SKKanGAS inh | tim10-1 inh | tim23-1 inh | PfHsp90 set2 | tim10-1 confirm
Cc1ccc(OC(=O)C2CSC3(C)CCC(=O)N23)c(Br)c1 (centres undefined) | 7 | -3 | 49* | 39 | -31 | 20
Cc1ccc(OCC(=O)N/N=C\c2cn(C)c3ccccc23)c([N+](=O)[O-])c1 | 13 | -2 | 41* | -3 | -14 | 15
Cc1ccc(C(=O)c2nocc2C(=O)c2cccs2)cc1 | 27 | 5 | 13 | 46 | 18 | nt
CCOC(=O)C1(Cc2ccccc2C#N)CCCCC1=O (centres undefined) | nt | nt | nt | nt | -2 | nt
COc1ccc(C)cc1NC(=O)NCCC1=CCCCC1 | 38 | -1 | 43* | 41 | nt | 31*
Cc1ccc(/C(N)=N/OC(=O)CN(C)S(=O)(=O)c2ccc(C)cc2)cc1 | 12 | -3 | 47* | 32 | -10 | 20
COc1ccccc1C(=O)NC(=O)Nc1c(C)cc(C)cc1C | 24 | 11 | 42* | 42 | 22 | 40*
COc1ccccc1NC(=O)c1cc(S(=O)(=O)NC2CCCC2)ccc1F | 22 | -5 | 48* | 20 | -16 | 9
COc1ccc2cc(/C=C3\SC(=S)NC3=O)c(N3CCOCC3)nc2c1 | 36 | 40 | 42* | 45 | -41 | 39*
COc1ccc(/C(N)=N/OC(=O)CCC2CCCC2)cc1OC | 9 | 2 | 46* | 20 | -30 | 37*
CCC(=O)N(CCC(Cc1ccccc1)c1ccco1)Cc1ccco1 (centres undefined) | 9 | 6 | 30 | 11 | 7 | nt
CSc1nnc(-c2ccccc2)o1 | -7 | -1 | -26 | 11 | 6 | nt
O=C(Nc1ccccc1C(=O)Nc1ccccc1C(=O)O)c1ccccc1 | 9 | 33 | 47* | 31 | -6 | 26
O=C(c1ccc2c3n(nc2c1)-c1ccccc1CO3)N1CCCCC1 | 33 | 51* | 51* | 49 | 34 | 48*
CCOC(=O)C1=NN(C(=O)c2ccco2)C2(CC2)C1 | 11 | -5 | 11 | 12 | -30 | nt
COc1cc(C(=O)N2CCN(c3cccc(C(F)(F)F)c3)CC2)ccc1OCC(=O)N1CCOCC1 | nt | nt | nt | nt | -11 | nt
O=C(CN1C(=O)NC2(CCCC2)C1=O)N1CCN(c2ccc(C(F)(F)F)cc2[N+](=O)[O-])CC1 | nt | nt | nt | nt | -5 | nt
COc1ccc(-c2noc(CCC(=O)N3CCN(c4cccc(C)c4C)CC3)n2)cc1 | 16 | nt | 19 | 42 | -6 | nt
Cc1cc(C)nc(SCc2ccc(C(=O)N/N=C3\CCCC(=O)C3)cc2)n1 | 9 | 1 | -1 | 2 | -11 | nt
COC(=O)c1ccsc1NC(=O)CCS(=O)(=O)c1ccccc1 | 6 | 16 | 42* | 41 | 4 | 21
O=C(NC(=S)N1CCCCCC1)c1ccc(Cl)cc1Cl | 39 | 23 | 48* | 45 | -6 | 30*
CCS(=O)(=O)N1Cc2ccccc2CC1C(=O)Nc1ccc(F)cc1 (centres undefined) | -11 | -2 | -3 | 18 | 17 | nt
CC(C)NC(=O)/C(C#N)=C/c1ccc2c(c1)OCCO2 | 11 | 0 | 43* | 30 | 4 | 34*
O=C(Nc1ncccn1)c1ccc([N+](=O)[O-])cc1[N+](=O)[O-] | 14 | 2 | -5 | 5 | -10 | nt
O=C(NNC(=S)Nc1cccc(Cl)c1)c1ccccc1OC(F)F | 4 | -7 | 43* | 33 | -9 | 28
SMILES | TIM10 inh | SKKanGAS inh | tim10-1 inh | tim23-1 inh | PfHsp90 set2 | tim10-1 confirm
O=C1OC(c2ccc(Cl)cc2)=N/C1=C\C=C\c1ccco1 | 24 | -2 | 14 | 44 | 14 | nt
OCCn1c(-c2ccc3c(c2)OCO3)csc1=Nc1ccccc1 | 25 | 9 | 48* | 44 | 53 | 33*
Cc1cc(Nc2cccc(F)c2)nc(-c2ccccc2O)n1 | 37 | 2 | 43* | 33 | -85 | 43*
CCC(C)(C)c1ccc(Oc2cccc(C(=O)O)c2)cc1 | -2 | 12 | 97* | 22 | 1 | 21
COc1cc(C(=O)NCC2CCCO2)ccc1OCc1ccc(Cl)cc1Cl (centres undefined) | 18 | 3 | 43* | 33 | -18 | 30*
Cc1nc2cc(NS(=O)(=O)c3ccc(Br)cc3)ccc2n1C | -2 | -2 | -1 | 5 | 16 | nt
CCSc1nnc(NC(=O)c2ccc(Br)s2)s1 | 5 | 3 | 12 | 16 | -3 | nt
O=C(Nc1cccc2cccnc12)c1ccc2c(c1)OCCO2 | 12 | 8 | 41* | 41 | 1 | 30
COc1ccc(/C(C)=N/NC(=O)CNC(=O)/C=C\c2ccccc2OC)c(OC)c1 | 2 | -2 | 5 | 6 | 16 | nt
C/C(=N\NC(=O)CSc1nc(C)cc(C)n1)c1ccc2c(c1)OCCO2 | 8 | 1 | 13 | 10 | -1 | nt
c1ccc(-c2nnn(C34CC5CC(CC(C5)C3)C4)n2)cc1 | 27 | 0 | 47* | 22 | 12 | 12
CN1CCN(C(=O)CNC(=O)C23CC4CC(CC(C4)C2)C3)CC1 | 3 | nt | 5 | 9 | 1 | nt
N#C/C(=C\c1ccc(-c2ccc(Br)cc2)o1)C(=O)NCCc1c[nH]c2ccccc12 | 37 | nt | 41* | 14 | -36 | 21
Cc1nnc(SCC(=O)NCCC2=CCCCC2)[nH]c1=O | 2 | nt | 5 | 9 | -12 | nt
Cc1ccc2c(c1)CCCN2C(=O)CCc1nc2ccccc2c(=O)[nH]1 | -17 | nt | -6 | 7 | -78 | nt
O=c1oc(-c2cccnc2)nc2ccccc12 | 7 | -1 | 6 | 21 | -11 | nt
Cc1ccc(NC(=O)COc2ccc(Cl)cc2Cl)cc1S(=O)(=O)N1CCOCC1 | 33 | nt | 49* | 36 | -1 | 20
CCN(C[C@H]1N[C@@](C)(C(=O)OC)[C@H]2C(=O)N(Cc3ccccc3)C(=O)[C@@H]12)C(=O)Nc1ccc(F)cc1 | 9 | nt | -12 | -3 | 9 | nt
CC(C)(C)c1ccc(C(=O)NNC(=O)c2cccc(Br)c2)cc1 | -16 | 0 | -10 | 3 | 6 | nt
COc1ccc(CCNC(=O)c2ccc(S(=O)(=O)N3CCCCC3)cc2)cc1 | 30 | nt | 21 | 34 | -14 | nt
COc1ccc(/C(N)=N/OC(=O)C2CCCCC2)cc1 | 34 | 1 | 51* | 25 | 0 | 31*
OCC[C@@H]1NCc2cc(CO)cc(-c3ccccc3)c21 | nt | nt | nt | nt | -3 | nt
CC(=O)N1CCN(c2nc(CC(C)C)c3c(c2C#N)CCC3)CC1 | 23 | -1 | 49* | 26 | -2 | 16
O=[N+]([O-])c1ccc(CNCc2cc(Cl)ccc2O)cc1 | 17 | nt | 9 | 43 | 4 | nt
Cc1cc(Nc2cccc(Cl)c2)nc(NCc2ccccc2)n1 | 8 | 17 | 45* | 45 | -8 | 24
